# Experimental data as given in the supplement of paper PMC9135407.
# In all, about 5,800 compounds went through this assay and about 620 (11%) showed activity. The sample holds actives, similar compounds and a random draw of the others, so the mix is not that of the screen. Values without a mark were called inactive.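 Rule for the calls: active = score above a cut-off or among the top three wells of a plate; in these data no inactive exceeds 0.85.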
# System: primary human hepatic stellate cells (donor 1)
# Assay: scaled lipid accumulation score (0 = DMSO-like, 1 = nortriptyline-like); higher = stronger HSC inactivation (lipid re-accumulation), active = hit call of the paper
# Details: 48 h
# [1] = library stock concentration: 3.33 mM
# [2] = library stock concentration: 10 mM
# [3] = library stock concentration: 1 mM
# [4] = library stock concentration: 80 uM
# [5] = library stock concentration: 400 uM
# [6] = library stock concentration: 2 mM
smiles,measurement,setting,value
CCOC(=O)C1=C(COCCN)NC(C)=C(C(=O)OC)C1c1ccccc1Cl (centres undefined) [Amlodipine besylate],scaled lipid accumulation score,library stock concentration: 3.5 mM,≤ 0
CCOC(=O)C1=C(COCCN)NC(C)=C(C(=O)OC)C1c1ccccc1Cl (centres undefined) [Amlodipine],scaled lipid accumulation score,[1],0.492
same,scaled lipid accumulation score,library stock concentration: 4.9 mM,≤ -0.006
same,scaled lipid accumulation score,[2],0.33
CCO/C(O)=C1\C(COCCN)=NC(C)=C(C(=O)OC)C1c1ccccc1Cl (centres undefined),scaled lipid accumulation score,[2],1.38 (active)
CCOC(=O)C1=C(C)NC(C)=C(C(=O)OC)C1c1cccc(Cl)c1Cl (centres undefined) [Felodipine] [listing 1 of 2 here],scaled lipid accumulation score,[2],0.931 (active)
CCOC(=O)C1=C(C)NC(C)=C(C(=O)OC)C1c1cccc(Cl)c1Cl (centres undefined) [Felodipine] [listing 2 of 2 here],scaled lipid accumulation score,,0.05
same,scaled lipid accumulation score,[1],≤ 0
same,scaled lipid accumulation score,library stock concentration: 5.2 mM,0.028
same,scaled lipid accumulation score,[2],≤ 0
CCCC(=O)OCOC(=O)C1=C(C)NC(C)=C(C(=O)OC)C1c1cccc(Cl)c1Cl (centres undefined) [Clevidipine Butyrate],scaled lipid accumulation score,[1],≤ 0
same,scaled lipid accumulation score,[2],≤ 0
CCO/C(O)=C1\C(C)=NC(c2ccccc2)=C(C(=O)OCc2ccc([N+](=O)[O-])cc2)C1C#Cc1ccccc1 (centres undefined),scaled lipid accumulation score,[2],≤ 0
COC(=O)C1=C(C)NC(C)=C(C(=O)OCCSc2ccccc2)C1C (centres undefined),scaled lipid accumulation score,[2],0.111
same,scaled lipid accumulation score,library stock concentration: 13.8 mM,0.203
CCOC(=O)C1=C(COCCN)NC(C)=C(C(=O)OC)C1c1ccccc1Cl.O=S(=O)(O)c1ccccc1 (centres undefined) [Amlodipine besylate],scaled lipid accumulation score,[2],1.02 (active)
NC(=O)OCC(O)COc1ccc(Cl)cc1 (centres undefined) [Chlorphensin carbamate],scaled lipid accumulation score,,≤ 0
CCOc1c2c(c(OCC)c3ccccc13)C(=O)N(c1ccc(CC(=O)NS(=O)(=O)c3ccccc3)cc1)C2,scaled lipid accumulation score,[3],≤ 0
CCCCC/C=C\C/C=C\C/C=C\C/C=C\CCCCNC(=O)c1ccc(O)cc1,scaled lipid accumulation score,[3],≤ 0
"CCCCC(C)CC(O)/C=C/C1C(O)CC(O)C1CCCCCCC(=O)O (stereo not drawn) [17,20-dimethyl Prostaglandin F1.alpha.]",scaled lipid accumulation score,[3],≤ 0
Nc1cccc2c1CN(C1CCC(=O)NC1=O)C2=O (centres undefined) [Lenalidomide (CC-5013)],scaled lipid accumulation score,[1],0.003
same,scaled lipid accumulation score,[2],≤ 0
Nc1cccc2c1CN(C1CCC(=O)NC1=O)C2=O (centres undefined) [Lenalidomide],scaled lipid accumulation score,[4],0.004
same,scaled lipid accumulation score,[5],0.005
same,scaled lipid accumulation score,[6],≤ -0.001
same,scaled lipid accumulation score,[2],≤ -0.001
Nc1nc2[nH]cnc2c(=S)[nH]1 [Thioguanine],scaled lipid accumulation score,[2],≤ 0
same,scaled lipid accumulation score,library stock concentration: 12 mM,≤ 0
O=C(NCCCCCCNC(=O)ON=C1CCCCC1)ON=C1CCCCC1,scaled lipid accumulation score,[2],0.062
same,scaled lipid accumulation score,library stock concentration: 12.7 mM,0.056
CNC(=O)c1ccc(Nc2cc(Nc3ccccc3S(=O)(=O)C(C)C)c3cc[nH]c3n2)nc1,scaled lipid accumulation score,[4],0.027
same,scaled lipid accumulation score,[5],0.02
same,scaled lipid accumulation score,[6],0.04
same,scaled lipid accumulation score,[2],≤ 0
Cc1coc2c1C(=O)C(=O)c1c-2ccc2c(C)cccc12 [Tanshinone I],scaled lipid accumulation score,[1],≤ 0
same,scaled lipid accumulation score,[2],≤ 0
CCCCC/C=C\C/C=C\C/C=C\C/C=C\CCCC(=O)O [Arachidonic Acid],scaled lipid accumulation score,[3],≤ 0
"CCCCC/C=C\C/C=C\C/C=C\C/C=C\CCCC(=O)O [Arachidonic acid (20:4, n-6)]",scaled lipid accumulation score,[3],≤ -0.021
Cc1ccc(C(=O)Nc2cccc(C(F)(F)F)c2)cc1-c1ccc2nc(NCCN3CCOCC3)ncc2c1 [listing 1 of 2 here],scaled lipid accumulation score,[2],1.34 (active)
Cc1ccc(C(=O)Nc2cccc(C(F)(F)F)c2)cc1-c1ccc2nc(NCCN3CCOCC3)ncc2c1 [listing 2 of 2 here],scaled lipid accumulation score,[5],≤ -0.005
same,scaled lipid accumulation score,[6],0.748
COc1ccc(N(C(=O)Oc2cc(C(=O)Nc3cccc(C(F)(F)F)c3)ccc2C)c2ccnc(Nc3ccc(N4CCN(C)CC4)cc3)n2)c(OC)c1,scaled lipid accumulation score,[4],0.07
same,scaled lipid accumulation score,[5],0.248
same,scaled lipid accumulation score,[6],0.495
same,scaled lipid accumulation score,[2],0.396
CCCCCC(=O)/C=C/C=O [4-oxo-2-Nonenal],scaled lipid accumulation score,[3],≤ 0
COc1ccc(-c2cc(=O)c3c(O)cc(O)cc3o2)cc1 [Acacetin],scaled lipid accumulation score,,≤ 0
same,scaled lipid accumulation score,[2],≤ -0.027
Cc1cc(Nc2ncc(Cl)c(Nc3ccccc3S(=O)(=O)C(C)C)n2)c(OC(C)C)cc1C1CCNCC1 [Ceritinib],scaled lipid accumulation score,[4],0.312
same,scaled lipid accumulation score,[5],0.357
same,scaled lipid accumulation score,[6],0.663
same,scaled lipid accumulation score,[2],≤ 0
Cc1cc(Nc2ncc(Cl)c(Nc3ccccc3S(=O)(=O)C(C)C)n2)c(OC(C)C)cc1C1CCNCC1,scaled lipid accumulation score,[1],0.582
same,scaled lipid accumulation score,[2],0.131
